ClpP mod: qHTS Assay for Activators of ClpP. ATP-dependent Clp protease proteolytic subunit (Bacillus subtilis (strain 168)), P80244. purified B. subtilis ClpP, FRET peptide cleavage, 20 min. Potency, µM (series often up to 57.5 µM), for inactives: at the top dose activity change, negative = active. 340,000 tested, 1.9% active; active = well fitted falling curve with a large enough effect; inconclusive = small, poorly fitted or top-dose-only effect; inactive = no such curve, though single readings can be large or run the other way; also: the source files actives as falling curves though it sought activators and does not explain the sign; nearly all actives have a fitted effect of over 65% in size
Target sequence (P80244 whole entry, looked up): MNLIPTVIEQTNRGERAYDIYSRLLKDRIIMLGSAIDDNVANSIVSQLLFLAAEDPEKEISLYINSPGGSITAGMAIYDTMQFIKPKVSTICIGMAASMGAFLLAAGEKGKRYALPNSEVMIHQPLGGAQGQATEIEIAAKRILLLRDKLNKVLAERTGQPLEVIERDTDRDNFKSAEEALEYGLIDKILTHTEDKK
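FRET quenching reversal measured ClpP activation: 10 microg/mL B. subtilis ClpP at pH 8 with the FRET-FV decapeptide, read at 430 nm after 320 nm excitation. The 20-min minus 0-min signal was scaled between DMSO/no-enzyme wells and ADEP (5.8 microM final).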
VP16 counter: VP16 counterscreen qHTS for inhibitors of ROR gamma transcriptional activity | Drosophila S2 Gal4-VP16 UAS-luciferase, luminescence, 20 h | Potency, µM (titrated, usually from 53.6 µM), for inactives: at the highest dose activity, negative = inhibition, most hits filed as inhibitors | 310,000 tested, 3.5% active | AID 2546, 2010;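 also: Gal4-VP16 expression switched on by copper sulfate through the metallothionein promoter; % is scaled to controls: 0 for no effect and ±100 for the full control effect; nearly all actives have a fitted effect of over 50% in size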
Epigenetic derep: Quantitative High-Throughput Screen for Regulators of Epigenetic Control; murine LDR cells, GFP reporter derepression, 30 h; 280,000 tested, 0.2% active; Potency, µM (doses to about 53.9 µM), without a hit: at the top dose GFP activation, most hits filed as activators; also: % of control where 0% means no effect; nearly all actives have a fitted effect of over 60% in size
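GFP-positive cell count by laser-scanning cytometry (objects 20–120 um) after 30 h, 37 C compound exposure of murine LDR cells; reporter is CMV-GFP integrated at a silenced locus, inducible by HDAC or DNMT inhibitors.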
PINK1 modulator: A Quantitative High throughput Screen to Identify Chemical Modulators of PINK1 Expression; PINK1 immunofluorescence, high-content cytometry, 24 h; Potency, µM (doses to about 76.6 µM), without a hit: at the top dose activation (PINK1 increase), usual class: activators; 410,000 tested, 0.2% active; active = well fitted activation curve with a large enough effect; inconclusive = small, poorly fitted or top-dose-only effect; cell line not stated here; also: % of control where 0% means no effect; nearly all actives have a fitted effect of over 65% in size
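PINK1 protein, normally rapidly degraded, was detected by immunofluorescence after 24 hour compound treatment of a stable cell line. Titration data (5 concentrations) came from laser-scanning cytometry, with CCCP-treated wells as controls.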
Sfp inh: qHTS Assay for Inhibitors of Bacillus subtilis Sfp phosphopantetheinyl transferase (PPTase); Biochemical Sfp PPTase activity, qHTS; Potency, µM, for the others: largest response in the series, negative = inhibition, actives largely listed as inhibitors; 310,000 tested, 3.5% active; AID 1490, 2009;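 also: the enzyme is Sfp with the accession as filed and its product quenches rhodamine fluorescence; 0% = enzyme reaction without inhibitor and -100% = no enzyme wells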
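With Hepes-Na pH 7.6 buffer containing 10 mM MgCl2, Sfp (15 nM) modified BHQ-2-YbbR (12.5 uM) using rhodamine-CoA (5 uM). Two reads 30 minutes apart at 525/598 nm yielded each well's rate.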
RORgamma inh: qHTS for inhibitors of ROR gamma transcriptional activity. Drosophila S2 Gal4-RORgamma UAS-luciferase reporter, 20 h. Nuclear receptor ROR-gamma (Mus musculus), P51450. 310,000 tested, 5.4% active. Potency, µM (series often up to 53.6 µM), without a hit: at the highest dose activity change, negative = inhibition, most hits filed as inhibitors. AID 2551, 2010; also: % is scaled to controls: 0 for no effect and ±100 for the full control effect; nearly all actives have a fitted effect of over 60% in size
Target sequence (P51450 whole entry, looked up, the tested form may be a part): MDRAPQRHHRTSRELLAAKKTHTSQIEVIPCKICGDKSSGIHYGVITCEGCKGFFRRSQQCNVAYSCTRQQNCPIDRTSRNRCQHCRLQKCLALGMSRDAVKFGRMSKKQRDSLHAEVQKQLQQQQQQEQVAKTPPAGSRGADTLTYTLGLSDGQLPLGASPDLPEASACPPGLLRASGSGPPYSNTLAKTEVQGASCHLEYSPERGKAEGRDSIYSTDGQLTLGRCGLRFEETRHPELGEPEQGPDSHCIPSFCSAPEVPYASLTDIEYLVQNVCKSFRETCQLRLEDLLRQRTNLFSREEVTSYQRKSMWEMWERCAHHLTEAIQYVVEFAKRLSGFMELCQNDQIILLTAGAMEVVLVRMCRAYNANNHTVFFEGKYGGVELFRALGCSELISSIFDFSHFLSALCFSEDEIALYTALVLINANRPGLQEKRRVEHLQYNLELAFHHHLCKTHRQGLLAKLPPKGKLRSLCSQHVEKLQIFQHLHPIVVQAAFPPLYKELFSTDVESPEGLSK
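Luciferase reporter read in Schneider cells carrying Gal4-RORγ (mouse) and UAS-Photinus luciferase; cells given compound 1 h before 700 uM copper sulfate induction, then incubated 20 h at ambient temperature.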
An asterisk follows results filed as active; ? = inconclusive; · = no result shown; [ ] = remark or other dose. Sampled rows, rich in hits. Any-hit rate of the full collection: about 8.1%. Unless noted, calls follow the shape of the dose curve; as a rule, active = well fitted curve in the direction sought with a large enough effect; inconclusive = small, poorly fitted or top-dose-only effect, or another doubt; inactive = no such curve, though single readings can be large; an effect the other way counts as inactive or inconclusive. Potency is read from the fitted curve at half-maximal effect.

SMILES	ClpP mod	VP16 counter	Epigenetic derep	PINK1 modulator	Sfp inh	RORgamma inh
CC(=O)NC(c1ccc(Cl)cc1)c1ccc2cccnc2c1O (stereo not drawn)	-1%	·	·	-2%	·	·
CCOC(=O)c1sc(NC(=O)c2ccc(C)s2)cc1C	?	?	10%	4%	-1%	1.3µM*
COc1cccc2cc(C(C)N(CCCN3CCOCC3)C(=S)Nc3ccccc3C)oc12 (stereo not drawn)	·	2%	-1%	0%	12%	?
COc1cc(=O)n2c(c1C(=O)NCc1ccco1)CCN(Cc1ccc3ccccc3c1)CC2	·	·	·	2%	·	·
Cc1ccc(NC(=O)Cn2c(=O)ccc3cc(S(=O)(=O)N4CCC(C)CC4)ccc32)c(C)c1	-9%	·	0%	-3%	·	·
Cc1ccc(-n2nc(CO)c(C(=O)NCCO)n2)cc1	8.9µM*	·	-3%	-1%	·	·
O=c1oc2ccccc2c(O)c1C=NCc1ccccn1	1%	1µM*	-3%	2%	15%	0.56µM*
COc1ccc(CCC(C)Nc2cccc(F)c2)cc1 (stereo not drawn)	0%	-13%	-1%	?	45µM*	2%
CC1CC(C)CN(Cc2nc(N)nc(Nc3ccccc3)n2)C1 (stereo not drawn)	0%	3%	-1%	-1%	21%	-40%
CCN(CC)c1ccc(C(=O)NCc2ccc3c(c2)CCN3C(=O)c2ccccc2)cc1	?	·	-1%	4%	·	·
Cc1ccc2cc(CN(C(=O)c3cccc(Cl)c3)c3ccccc3)c(=O)[nH]c2c1	-26%	·	-2%	-2%	·	·
O=c1[nH]c2cc3c(cc2cc1CN(CCO)S(=O)(=O)c1ccccc1Cl)OCCO3	28µM*	-1%	1%	1%[38.3 µM]	-4%	23%
O=C(O)c1ccc2nc(-c3ccco3)c(-c3ccco3)nc2c1	·	-7%	5%	-2%	7.9µM*	-6%
CCN1CCCC1CNC(=O)c1cnn(-c2nccc(-c3cc(OC)ccc3OC)n2)c1C (stereo not drawn)	·	·	·	-1%	·	·
CCCCN1CNC(=S)N(CCc2ccc(OCC)c(OCC)c2)C1	·	14µM*	0%	0%	8%	3.2µM*
COc1cccc(CN2C(=O)NC(C)(C3CCN(Cc4cccc(O)c4)CC3)C2=O)c1OC (stereo not drawn)	·	·	·	0%	·	·
N#Cc1ccc(NC(=O)COc2ccccc2C(=O)Nc2ccccc2)cc1	-9%	·	·	0%	·	·
CC1=NN(C(=O)c2c(Br)c(C)nn2C)C(O)(C(F)(F)F)C1 (stereo not drawn)	-2%	?	1%	5%	16%	20µM*
CC(C)c1ccc(C2CC(=O)N3CN(C)CSC3=C2C#N)cc1 (stereo not drawn)	-2%	-17%	-1%	-1%	4.5µM*	-25%
COCCNC(=O)CSc1nc2ccccc2nc1Cc1ccc(C)cc1	-2%	·	-1%	3%	·	·
O=C(c1cc(-c2ccc(Br)cc2)on1)N1CCOCC1	·	?	·	0%	12%	10µM*
COc1ccc(C2CC(=O)c3cc(-c4nc(-c5cccc([N+](=O)[O-])c5)cs4)c(=O)n(-c4ccc(C)c(C)c4)c3C2)cc1 (stereo not drawn)	0%	·	1%	2%	·	·
Nc1nnnn1/N=C/C(Br)=C/c1ccccc1	-2%	?	?	-1%	19%	3.2µM*
COc1ccccc1NC(=O)C1=C(C)NC(=O)NC1c1ccccc1[N+](=O)[O-] (stereo not drawn)	·	1%	1%	1%	3.5µM*	-43%
S=C([S-])NCCNC(=S)[S-].[Zn+2]	·	7%	·	·	·	-15%
SMILES	ClpP mod	VP16 counter	Epigenetic derep	PINK1 modulator	Sfp inh	RORgamma inh
CC(=O)N1CCC(C(=O)Nc2nnc(C(C)C)s2)CC1	-2%	·	·	0%	·	·
O=C(C1CCC1)N1CCc2cc(S(=O)(=O)Nc3ccc4c(c3)OCCO4)ccc21	0%	20µM*	-1%	2%	5%	?
CC(NC(=O)c1ccccc1NS(C)(=O)=O)c1ccccc1 (stereo not drawn)	16µM*	5%	-2%	-3%	8%	70%
O=C(CNC(=O)c1ccc(Br)cc1)N/N=C/c1ccc[nH]1	-1%	3%	1%	4%	-9%	-4%
FC(F)(F)c1cccc(N2CCN(C(=S)NC3CCCC3)CC2)c1	4%	?	-2%	?	10%	?
Nc1ccc2nc(-c3cccs3)[nH]c2c1	10µM*	14%	-1%	·	4%	?
CCOc1ccc(NC(=O)c2cnccn2)cc1	0%	?	-1%	1%	18%	?
CCCCCC(=O)NC(=S)Nc1ccc(N2CCOCC2)cc1	-2%	2.2µM*	-1%	1%	-16%	1.3µM*
Cc1ccc(-c2nc(-c3ccncc3)no2)cc1	1%	?	·	0%	-1%	14µM*
COc1ccc(Cl)cc1S(=O)(=O)Nc1ccc(Cl)cn1	-1%	3%	·	0%	14%	3%
CCOC(=O)c1ccc(NC(=O)CCn2c(=O)c3cccn3c3ccccc32)cc1	-3%	·	0%	0%	·	·
Cc1cc2c(cc1C)N[C@]1(C[C@H]3CCC(=O)N4CC[C@@H](C1)[C@@H]34)C(=Nc1ccccc1C)N2	0%	·	·	·	·	·
COc1ccccc1NC(=S)NCC1CCCCC1	1%	13µM*	1%	2%	19%	4.5µM*
Cn1c(=O)n(CCCOc2ccc(Cl)cc2)c2ccccc21	1%	3%[0.365 µM]	-2%	10%	5%	2%
C[N+]1(CC(=O)c2ccc3ccccc3c2)CCOCC1	-27%	·	·	2%	·	·
CC1Cc2nc(SCC(=O)Nc3nccs3)n(C)c(=O)c2S1 (stereo not drawn)	0%	-10%	-1%	0%	50µM*	35%
Cc1ccc2c(c1)N(C(=O)NCc1ccccc1)CCO2	0%	·	8%	-1%	·	·
Cc1ccc(-c2cn(-c3ccccc3)c(=S)[nH]2)cc1C	·	?	·	0%	-24%	?
O=C(O)C1CC(O)CN1S(=O)(=O)c1ccc2ccccc2c1 (stereo not drawn)	1%	·	·	1%	·	·
O=C1CC(c2ccccc2)(c2ccccc2)c2ccccc21	32µM*	·	·	8%	·	·
CC(C)c1ccc(NC(=S)NN2C(C)CCCC2C)cc1 (stereo not drawn)	·	6.3µM*	0%	-2%	10%	1.6µM*
CCOC(=O)C(C)Sc1nc(-c2ccccc2Cl)cc(-c2ccccc2)c1C#N (stereo not drawn)	-20%	·	-1%	0%	·	·
COc1cc(CNCc2ccccn2)ccc1OCc1ccc(Cl)cc1Cl	-2%	-23%	-3%	4%	?	11µM*

Source: PubChem BioAssay
